Results filed as inconclusive are left out. The source made the active and inactive calls. Unless noted, calls come from the whole dose curve; as a rule, active = well fitted curve in the direction sought with a large enough effect; inconclusive = small, poorly fitted or top-dose-only effect, or another doubt; inactive = no such curve, though single readings can be large; an effect the other way counts as inactive or inconclusive.
Columns and labels:
[1] = molecular target: DNA repair nuclease/redox regulator APEX1 (Homo sapiens) (UniProt P27695); experiment: qHTS Validation Assay for Inhibitors of the Human Apurinic/apyrimidinic Endonuclease 1 (APE1) (AID 1705;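 note: TAMRA fluorescence gain over two minutes as APE1 cuts a quenched THF abasic duplex; series mostly up to about 57 µM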)
Sequence of DNA repair nuclease/redox regulator APEX1 (Homo sapiens) (P27695 whole entry, looked up): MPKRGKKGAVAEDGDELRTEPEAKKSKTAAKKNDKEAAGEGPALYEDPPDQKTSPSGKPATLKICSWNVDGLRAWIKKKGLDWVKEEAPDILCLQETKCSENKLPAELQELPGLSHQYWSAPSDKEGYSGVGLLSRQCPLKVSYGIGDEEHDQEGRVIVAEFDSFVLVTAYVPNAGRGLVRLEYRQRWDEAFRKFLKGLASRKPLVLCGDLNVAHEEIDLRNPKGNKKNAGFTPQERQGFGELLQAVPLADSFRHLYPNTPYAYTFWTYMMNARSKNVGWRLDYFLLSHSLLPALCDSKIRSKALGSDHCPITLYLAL
Summary of the method: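 Endonuclease activity of human APE1 is followed as dequenching when the enzyme incises a tetrahydrofuran abasic site in a short duplex labelled 5'-TAMRA/3'-BHQ-2 (50 nM final), after 15 min enzyme–compound preincubation at room temperature.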

[2] = Counterscreen for APE1 Inhibitors: Fluorescent Dye Displacement Validation Assay (AID 1707)
Summary of the method: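 ThO 250 nM + dsDNA 50 nM (THF abasic site, 5'-TAMRA), Tris-HCl pH7.5/50mM NaCl/2 mM MgCl2/0.01% Tween-20; compounds pin-transferred; ex 480/em 540 nm endpoint. Neutral = no compound; no-DNA ThO wells = negative control.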

[3] = qHTS for differential inhibitors of proliferation of Plasmodium falciparum line 3D7 (AID 1876); note: potency is the fitted concentration of half-maximal effect
[4] = qHTS for differential inhibitors of proliferation of Plasmodium falciparum line Dd2 (AID 1882); conditions: Potency: Plasmodium falciparum Dd2 proliferation inhibition; note: nearly all actives have a fitted effect of over 65% in size; note: potency is the fitted concentration of half-maximal effect
Summary of the method: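 Dd2-infected erythrocytes (0.3% parasitemia, 2.5% hematocrit final) incubated with compound 72 h at 37 C, 5% CO2; lysed with saponin/Triton buffer containing SYBR Green I, incubated overnight in the dark, then read by fluorescence (485/535 nm). Normalized to 0.29 uM artemisinin and DMSO.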

[5] = molecular target: ATP-dependent DNA helicase Q1 (Homo sapiens) (UniProt P46063); experiment: qHTS Validation Assay for Inhibitors of RecQ-Like Dna Helicase 1 (RECQ1) (AID 2353)
Sequence of ATP-dependent DNA helicase Q1 (Homo sapiens) (P46063 whole entry, looked up): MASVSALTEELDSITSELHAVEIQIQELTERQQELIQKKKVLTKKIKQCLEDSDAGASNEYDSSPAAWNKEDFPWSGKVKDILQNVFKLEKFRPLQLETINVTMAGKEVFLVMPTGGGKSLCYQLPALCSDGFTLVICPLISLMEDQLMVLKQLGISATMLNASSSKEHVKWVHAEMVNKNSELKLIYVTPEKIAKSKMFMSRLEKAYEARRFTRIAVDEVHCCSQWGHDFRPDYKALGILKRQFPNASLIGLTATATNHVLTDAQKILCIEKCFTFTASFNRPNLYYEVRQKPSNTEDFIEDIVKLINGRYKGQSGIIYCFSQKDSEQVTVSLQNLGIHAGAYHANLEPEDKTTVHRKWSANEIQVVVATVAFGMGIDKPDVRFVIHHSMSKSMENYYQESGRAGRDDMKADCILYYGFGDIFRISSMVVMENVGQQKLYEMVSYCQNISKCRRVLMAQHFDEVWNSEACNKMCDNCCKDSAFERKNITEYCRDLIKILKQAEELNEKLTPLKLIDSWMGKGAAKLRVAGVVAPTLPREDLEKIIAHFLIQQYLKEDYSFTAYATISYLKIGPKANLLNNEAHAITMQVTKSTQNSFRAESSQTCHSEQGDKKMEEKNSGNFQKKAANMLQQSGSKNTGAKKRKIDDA
Summary of the method: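 50 nM RECQ1T1 preincubated 15 min with compound in Tris pH 8.0 buffer with MgCl2, DTT, Tween-20 and 2.5 ug/ml poly(dI-dC); started with 200 nM TAMRA/BHQ-2 forked duplex and 2 mM ATP. Unwinding read as fluorescence (525/598 nm), two reads 2 h apart.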

[6] = molecular target: RecQ-like DNA helicase BLM (Homo sapiens) (UniProt P54132); experiment: qHTS Validation Assay for Inhibitors of Bloom's syndrome helicase (BLM) (AID 2364)
Sequence of RecQ-like DNA helicase BLM (Homo sapiens) (P54132 whole entry, looked up): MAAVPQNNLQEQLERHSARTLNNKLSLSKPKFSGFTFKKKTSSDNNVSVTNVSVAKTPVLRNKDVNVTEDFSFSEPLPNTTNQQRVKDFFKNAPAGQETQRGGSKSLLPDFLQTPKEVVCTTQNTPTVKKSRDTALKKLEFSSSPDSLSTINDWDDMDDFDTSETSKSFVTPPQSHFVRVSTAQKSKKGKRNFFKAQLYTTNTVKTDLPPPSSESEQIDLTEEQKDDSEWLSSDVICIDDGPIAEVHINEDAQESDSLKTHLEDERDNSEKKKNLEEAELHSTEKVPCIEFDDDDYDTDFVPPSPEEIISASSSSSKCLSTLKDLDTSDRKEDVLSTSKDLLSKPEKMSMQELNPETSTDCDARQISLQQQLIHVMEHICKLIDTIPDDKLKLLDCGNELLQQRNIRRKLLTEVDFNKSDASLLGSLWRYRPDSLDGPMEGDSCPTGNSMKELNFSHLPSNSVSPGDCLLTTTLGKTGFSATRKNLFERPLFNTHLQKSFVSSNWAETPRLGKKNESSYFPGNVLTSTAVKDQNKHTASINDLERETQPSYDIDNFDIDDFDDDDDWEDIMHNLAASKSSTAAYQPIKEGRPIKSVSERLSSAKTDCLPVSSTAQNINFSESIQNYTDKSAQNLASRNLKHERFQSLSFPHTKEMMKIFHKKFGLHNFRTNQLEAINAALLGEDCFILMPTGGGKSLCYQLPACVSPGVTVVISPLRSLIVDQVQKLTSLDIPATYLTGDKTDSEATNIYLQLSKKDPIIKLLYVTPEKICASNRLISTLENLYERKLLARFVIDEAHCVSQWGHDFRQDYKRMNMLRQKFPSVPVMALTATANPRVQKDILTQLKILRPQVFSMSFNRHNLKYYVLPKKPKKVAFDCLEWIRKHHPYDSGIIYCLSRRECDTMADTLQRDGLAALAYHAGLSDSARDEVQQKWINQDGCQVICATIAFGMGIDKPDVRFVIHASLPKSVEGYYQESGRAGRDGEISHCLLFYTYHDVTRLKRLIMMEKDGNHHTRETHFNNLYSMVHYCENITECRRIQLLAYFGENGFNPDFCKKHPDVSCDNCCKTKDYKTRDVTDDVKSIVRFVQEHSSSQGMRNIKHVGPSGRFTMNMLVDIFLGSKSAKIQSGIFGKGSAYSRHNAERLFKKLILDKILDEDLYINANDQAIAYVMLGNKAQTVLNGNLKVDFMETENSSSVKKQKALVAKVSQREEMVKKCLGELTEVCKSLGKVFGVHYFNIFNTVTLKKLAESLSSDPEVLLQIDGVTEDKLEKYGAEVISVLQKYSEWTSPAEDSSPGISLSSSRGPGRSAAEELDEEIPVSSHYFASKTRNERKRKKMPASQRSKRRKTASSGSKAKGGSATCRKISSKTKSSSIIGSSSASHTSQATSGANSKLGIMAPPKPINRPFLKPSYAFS
Summary of the method: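 Forked 20-bp duplex substrate (200 nM, TAMRA/BHQ-2) plus 2 mM ATP added after 15 min compound preincubation with 50 nM enzyme, pH 8.0, poly(dI-dC) 2.5 ug/ml. Strand separation followed by fluorescence (525/598 nm) over 2 h, normalized to enzyme-free and DMSO controls.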

[7] = Cytometric Cell-Based qHTS for Inhibitors of the mTORC1 Signaling Pathway in MEF (Tsc2-/-, p53-/-) Cells (AID 2660); note: potency is the fitted concentration of half-maximal effect
Summary of the method: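 Percent of cells positive for normalized phospho-S6 staining is reported, with the cutoff set from rapamycin (7.5 nM) versus DMSO wells. Tsc2-/-, p53-/- MEFs received compound for 24 hrs.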

[8] = qHTS for differential inhibitors of proliferation of Plasmodium falciparum line GB4 (AID 1816); conditions: Potency: Plasmodium falciparum GB4 proliferation inhibition;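 note: parasite growth measured after 72 h incubation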; note: potency is the fitted concentration of half-maximal effect
[9] = qHTS for differential inhibitors of proliferation of Plasmodium falciparum line D10 (AID 1877);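 note: parasites grown with compound for 72 h before DNA staining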; note: potency is the fitted concentration of half-maximal effect
[10] = qHTS for differential inhibitors of proliferation of Plasmodium falciparum line W2 (AID 1883); conditions: Potency: Plasmodium falciparum W2 proliferation inhibition;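 note: parasites grown with compound for 72 h before lysis and staining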; note: potency is the fitted concentration of half-maximal effect
[11] = qHTS for differential inhibitors of proliferation of Plasmodium falciparum line HB3 (AID 1886); conditions: Potency: Plasmodium falciparum HB3 proliferation inhibition;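 note: parasites grown with compound for 72 h before SYBR Green readout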; note: potency is the fitted concentration of half-maximal effect
[12] = molecular target: Ferritin light chain (Equus caballus) (UniProt P02791); experiment: qHTS Validation Assay for Identification of Novel General Anesthetics (AID 2323); note: series mostly up to about 77 µM
Sequence of Ferritin light chain (Equus caballus) (P02791 2-175 limits assumed): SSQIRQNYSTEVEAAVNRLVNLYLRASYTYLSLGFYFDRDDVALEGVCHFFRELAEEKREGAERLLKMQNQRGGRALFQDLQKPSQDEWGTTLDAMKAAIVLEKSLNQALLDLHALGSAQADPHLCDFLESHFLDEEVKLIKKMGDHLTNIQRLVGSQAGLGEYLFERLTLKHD
Summary of the method: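 Apoferritin from horse spleen (10 uM) was mixed with 1-aminoanthracene at 50% saturation in PBS, then compounds were added. After 10 min at room temperature, fluorescence was read (ex 380 nm, em 535 nm) and normalized to free-probe and complex controls.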

[13] = High Content Imaging Cell-Based qHTS for Inhibitors of the mTORC1 Signaling Pathway in MEF Cells (AID 2667);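 note: Tsc2-/- p53-/- MEFs stably re-expressing wild-type Tsc2 exposed 24 h; series mostly up to about 38 µM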
Summary of the method: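 Immunofluorescence for rpS6 phosphorylation in MEFs of Tsc2-/-, p53-/- background rescued with WT Tsc2. Compound exposure lasted 24 hrs. Inhibition was scored against rapamycin-treated control wells.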

[14] = Cytometry Cell-Based qHTS for Inhibitors of the mTORC1 Signaling Pathway in MEF cells (AID 2668);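 note: Tsc2-/- p53-/- mouse embryonic fibroblasts stably re-expressing wild-type Tsc2; percent cells positive for phospho-rpS6 Ser235/236 relative to propidium iodide stain; series mostly up to about 38 µM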
Summary of the method: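 Pathway inhibition in WT Tsc2-rescued Tsc2-/-, p53-/- MEFs is measured as the Alexa-488 phospho-rpS6 to propidium iodide intensity ratio after 24 hrs of compound at 37 degree Celsius. PI-stained cell number gives viability.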

[15] = Validation screen for inhibitors of Lassa infection (AID 463096; calls by dose curve; note: potency is the fitted concentration of half-maximal effect)
[16] = qHTS Assay for Modulators of Human Peripheral Myelin Protein 22 (PMP22) Expression/Activity (AID 1967; active = well fitted curve in the direction sought with a large enough effect in the signal ratio; the % refers to the signal ratio)
Summary of the method: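 Quantitative HTS in a mouse Schwann cell line expressing dual click beetle luciferases: Pmp22 promoter (green) and control EF-alpha promoter (red). After 24h treatment, corrected green/red signal ratio gave %Activity relative to untreated cells.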

[17] = qHTS Assay for Identification of Small Molecule Inducers of Hypoxia Response (AID 2120; active = well fitted curve in the direction sought with a large enough effect in the signal ratio, with a control signal flat, not every such curve was filed as active; the % refers to the signal ratio)
Summary of the method: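 HRE-bla ME-180 cells in Opti-MEM with 0.5% dialyzed FBS, pre-plated 4-5 h, then compound titration for 17 h at 37 degrees Celsius. CCF4 loaded 2.5 h at room temperature; 460/530 nm ratio gave %Activity and AC50 for induction.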

[18] = High Content Imaging Cell-Based qHTS for Inhibitors of the mTORC1 Signaling Pathway in MEF (Tsc2-/-, p53-/-) Cells (AID 2666);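 note: percent of cells scored positive for phospho-rpS6 Ser235/236 immunostaining by imaging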
Summary of the method: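 Cells were plated, dosed with compound after 24 hrs, and incubated another 24 hrs at 37 degree Celsius. Fixed cells were immunostained for phospho-rpS6 Ser235/236 and counterstained, and the normalized signal was scored as % active cells against rapamycin and DMSO controls.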

[19] = qHTS for differential inhibitors of proliferation of Plasmodium falciparum line 7G8 (AID 1815);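 note: parasite growth measured after three days of incubation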; note: potency is the fitted concentration of half-maximal effect

Measured: Potency

CN[C@@H]1C[C@@H](c2ccc(Cl)c(Cl)c2)c2ccccc21
active: [3] 12.6 µM | [4] 12.6 µM | [7] 18.5 µM
inactive: [1] | [2] | [5] | [6]

C[C@]12N[C@H](Cc3ccccc31)c1ccccc12
active: [8] 1.78 µM | [4] 7.08 µM | [10] 1.58 µM
not listed: [16] | [17] | [18] | [19]
inactive: all other assays above

CNCCc1ccc(O)c(O)c1
active: [8] 8.91 µM | [3] 12.6 µM | [10] 10 µM
inactive: [1] | [2] | [12] | [5] | [7] | [13] | [14] | [15]

CCCN1CCC[C@H](c2cccc(O)c2)C1
active: [8] 14.1 µM | [10] 11.2 µM
not listed: [4] | [6] | [9] | [17] | [18] | [19]
inactive: all other assays above

CCOCCOC(C)=O
inactive: [17]

CC(Cc1ccc(O)cc1)NCC(O)c1cc(O)cc(O)c1 (centres undefined)
inactive: [1] | [2] | [4] | [12] | [7] | [13] | [14] | [15]

O=[N+]([O-])c1c2ccccc2cc2ccccc12
inactive: [17]

O=C(O)C(Cl)Cl
inactive: [17]

C#CCOC(=O)C1=CCCN(C)C1
active: [3] 12.6 µM | [10] 15.8 µM
not listed: [8] | [9] | [11] | [16] | [17] | [19]
inactive: all other assays above

O=[N+]([O-])c1cc([N+](=O)[O-])c2ccccc2c1
inactive: [17]

NC1CCc2cc(O)c(O)cc2C1 (centres undefined)
active: [10] 14.1 µM
not listed: [2] | [6] | [8] | [9] | [11] | [17] | [18]
inactive: all other assays above

Nc1ccc(Cl)cc1N
inactive: [17]

NC(=O)CN1CC(O)CC1=O (centres undefined)
active: [11] 2.82 µM
not listed: [1] | [6] | [17] | [18]
inactive: all other assays above

CC(=O)NCCc1c[nH]c2ccccc12
not listed: [6] | [10] | [17] | [19]
inactive: all other assays above

CN[C@@H](C)[C@H](O)c1ccccc1
active: [19] 12.6 µM | [8] 10 µM | [15] 10 µM
inactive: [1] | [2] | [12] | [5]

CC(=O)[C@H]1CCC2C3CC[C@H]4C[C@H](O)CC[C@]4(C)C3CC[C@@]21C (some centres undefined)
active: [19] 14.1 µM | [10] 10 µM
not listed: [3] | [6] | [8] | [9] | [11] | [16] | [17]
inactive: all other assays above

CC[C@H](CO)Nc1nc(NCc2ccccc2)c2ncn(C(C)C)c2n1
active: [19] 5.01 µM | [8] 6.31 µM | [3] 3.16 µM | [9] 10 µM | [10] 5.62 µM | [11] 5.62 µM
inactive: [15]

CC(C)(O)C(=O)Nc1ccc([N+](=O)[O-])c(C(F)(F)F)c1
inactive: [17]

CCCCCCCCc1ccc(O)cc1
inactive: [17]

O=S(=O)(c1ccc(Cl)cc1)c1ccc(Cl)cc1
inactive: [17]

C=CC(=O)NCNC(=O)C=C
inactive: [17]

CC(C)(C)NCC(O)c1ccc(O)c(CO)c1 (centres undefined)
inactive: [15]

NCCCC(N)(C(=O)O)C(F)F (centres undefined)
inactive: [15]

CCOP(=O)(NC(C)C)Oc1ccc(SC)c(C)c1 (centres undefined)
inactive: [17]

CC(C[N+](C)(C)C)OC(N)=O (centres undefined)
inactive: [15]

CS(=O)(=O)Nc1ccc([N+](=O)[O-])cc1Oc1ccccc1
inactive: [15]

CC1=C(/C=C/C(C)=C/C=C/C(C)=C/C(=O)O)C(C)(C)CCC1
inactive: [15]

O=C(O)COc1ccccc1
inactive: [17]

O=[N+]([O-])c1c(Cl)c(Cl)cc(Cl)c1Cl
inactive: [17]

CCn1cc(C(=O)O)c(=O)c2cc3c(cc21)OCO3
inactive: [12] | [15]

COC(=O)[C@@H](N)CCCN=C(N)N[N+](=O)[O-]
inactive: [7] | [13] | [14]

Cc1cc(O)ccc1Cl
inactive: [17]

CCN(CC)CCNC(=O)c1ccc(NC(C)=O)cc1
inactive: [15]

CN(C)NC(=O)CCC(=O)O
inactive: [17]

CC(C)(Sc1ccc(CCN(CCCCC2CCCCC2)C(=O)NC2CCCCC2)cc1)C(=O)O
inactive: [15]

CCN1CCc2nc(N)oc2CC1
inactive: [15]

O=C(N[C@H]1CN2CCC1CC2)c1ccc(Cl)cc1
inactive: [7] | [13] | [14]

NCCS
inactive: [15]

C[C@@H](N)C1CCC(C(=O)Nc2ccncc2)CC1 (some centres undefined)
inactive: [15]

CC(C)c1ccc2c(c1)c(SC(C)(C)C)c(CC(C)(C)C(=O)O)n2Cc1ccc(Cl)cc1
inactive: [15]

CC(C)C[C@H](NC(=O)[C@@H](O)[C@H](N)Cc1ccccc1)C(=O)O
inactive: [15]

CCc1c(C)[nH]c2c1C(=O)C(CN1CCOCC1)CC2 (centres undefined)
inactive: [15]

c1ccc(C2(c3ccccc3)CC2C2=NCCN2)cc1 (centres undefined)
inactive: [7] | [13] | [14]

c1cc2ccc3cccc4ccc(c1)c2c34
inactive: [17]
